The sample as a whole holds a higher share of hits than the screen did.
Mtb RmlCD inh = M. tuberculosis RmlC/RmlD coupled enzyme inhibitors, primary screen, biochemical, compound mixtures, 384-well, from 1536-well plates | RmlC+RmlD coupled enzyme assay, percent inhibition; primary screen in compound mixtures | 0.03% of 160,000 active | dTDP-4-dehydrorhamnose reductase (Mycobacterium tuberculosis (strain ATCC 25618 / H37Rv)) … | AID 1533, 2009 | inhibition, % at 3.6 µM; in the data active = inhibition mostly above about 34%, no sharp cut-off
Target sequence (P9WH09 whole entry, looked up): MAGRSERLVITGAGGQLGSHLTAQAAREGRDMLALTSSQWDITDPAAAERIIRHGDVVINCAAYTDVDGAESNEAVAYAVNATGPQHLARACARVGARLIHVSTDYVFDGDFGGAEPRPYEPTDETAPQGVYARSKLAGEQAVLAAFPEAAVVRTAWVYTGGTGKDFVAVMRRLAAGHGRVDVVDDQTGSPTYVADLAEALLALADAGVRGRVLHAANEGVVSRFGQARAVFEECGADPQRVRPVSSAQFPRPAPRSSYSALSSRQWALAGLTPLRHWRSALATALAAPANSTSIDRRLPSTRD
Target sequence (P9WH11 whole entry, looked up): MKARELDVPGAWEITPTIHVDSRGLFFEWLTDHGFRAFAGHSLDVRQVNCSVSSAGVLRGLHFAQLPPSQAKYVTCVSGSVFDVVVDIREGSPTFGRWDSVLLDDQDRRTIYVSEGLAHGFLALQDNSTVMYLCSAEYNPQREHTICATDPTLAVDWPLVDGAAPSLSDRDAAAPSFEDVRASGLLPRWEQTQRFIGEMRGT
YopH PTP inh = YopH tyrosine phosphatase inhibitors, primary screen, biochemical, fluorescence Ex485/Em525; YopH tyrosine phosphatase [Yersinia enterocolitica]; inhibition, % (test concentration not listed); 0.16% of 140,000 active; AID 898, 2007; in the data active = inhibition above about 50%
Large screens that a line does not name were inactive.

CCOC(=O)/C(C)=N/NC(=O)c1ccc([N+](=O)[O-])cc1	none (no result: YopH PTP inh)
O=c1[nH]c(Nc2ccccc2)cc2ccccc12	YopH PTP inh 101.2
Cc1oc2c(c1C(=O)c1ccccc1)C(=O)C(=O)c1ccccc1-2	YopH PTP inh 88.7 (no result: Mtb RmlCD inh)
Cc1ccc(CSCCNC(=O)CN2C(=O)c3ccccc3S2(=O)=O)cc1	YopH PTP inh 56 (no result: Mtb RmlCD inh)
Oc1ccc(C=Nc2ccc3ncccc3c2)c(O)c1	YopH PTP inh 72
COc1ccc(N2CCN(Cc3cc(=O)oc4cc(-c5ccccc5)c(O)cc34)CC2)cc1	none (no result: Mtb RmlCD inh)
CSc1nsc(/C=C/Nc2ccc(F)cc2)c1C#N	none (no result: YopH PTP inh)
O=C(CSc1ccc(-c2cccnc2)nn1)N1CCCc2ccccc21	none (no result: YopH PTP inh)
COc1nc(NC23CC4CC(CC(C4)C2)C3)nc(OC)n1	none (no result: Mtb RmlCD inh)
CC(=O)OC1(Cc2ccccc2)CN2CCC1c1ccccc12 (stereo unspecified)	none
Cc1c(Cl)c(=O)oc2cc(OC(C)C)ccc12	none (no result: Mtb RmlCD inh)
CC1CCN(C(=O)CSCC(=O)Nc2nc(-c3cccs3)cs2)CC1	none
Cc1cc(=O)oc2ccc(OC(=O)CC(C)C)cc12	none (no result: YopH PTP inh)
O=C1C=C(NCCN2CCOCC2)C(=O)c2cnccc21	YopH PTP inh 101 (no result: Mtb RmlCD inh)
CCOC(=O)c1oc2ccc(Br)cc2c1CSc1nnc(C)s1	YopH PTP inh 88
O=C(O)CC1(CC(=O)N2CCN(CCO)CC2)CCCC1	none (no result: YopH PTP inh)
COc1cc(C(=S)N2CCCC2)cc(OC)c1OC	none (no result: YopH PTP inh)
Cn1c(NCCN2CCCCC2)cc(=O)n(C)c1=O	none (no result: Mtb RmlCD inh)
COc1ccc(NCc2ccc([N+](=O)[O-])s2)c(OC)c1	YopH PTP inh 76.3
CCn1c(C)nc2cc(C(=O)N/N=C/c3ccc(OC)cc3)ccc21	none (no result: YopH PTP inh)
Cn1nc(-c2ccc(Cl)cc2)nc2c(=O)n(C)c(=O)nc1-2	YopH PTP inh 101.2 (no result: Mtb RmlCD inh)
O=C(O)CC/C(=N\Nc1ccc([N+](=O)[O-])cc1)c1ccccc1	none (no result: YopH PTP inh)
Cn1c(-c2ccccc2)cc(=O)c2ccccc21	none (no result: Mtb RmlCD inh)
COCCCn1c(=O)/c(=C\c2ccccc2OC(F)F)s/c1=C(/C#N)C(=O)NC(C)C	none
COc1cccc(-c2nc(CS(=O)(=O)CC(=O)N3CCc4ccccc4C3)c(C)o2)c1	YopH PTP inh 80.3
O=C1C=Cc2ccccc2C1=O	YopH PTP inh 63 (no result: Mtb RmlCD inh)
Cc1onc(-c2ccccc2)c1C(=O)NCc1ccccn1	YopH PTP inh 53.3
O=c1c2c(nc(NCCO)n1CC1CCCCC1)-c1ccccc1CC21CCCC1	none
CCOC(=O)c1oc2ccccc2c1CSc1nnnn1-c1ccc(OC)cc1	none
CCCCCOC(=O)CSc1nc2c(c(=O)[nH]c(=O)n2C)n1CCc1ccccc1	none
Cc1ccc(C(c2sc3nc(C)nn3c2O)N2CCOCC2)cc1 (stereo unspecified)	YopH PTP inh 64.3
Cc1onc(C(=O)NN)c1C(=O)Nc1ncc(C(F)(F)F)cc1Cl	none (no result: YopH PTP inh)
NC(=O)CCn1cnc2ccccc21	none (no result: YopH PTP inh)
COc1ccc(-c2cc(=NC(CC(C)C)C(=O)O)c3cc(C)ccc3o2)cc1 (stereo unspecified)	none
O=C1N/C(=C/c2cccn2-c2ccc(F)cc2)C(=O)N1Cc1ccccc1F	none
Cc1ccc(NC2=C(Cl)C(=O)c3ccccc3C2=O)cc1	none
COc1cc(CNc2ccc(N3CCCC3)cc2)cc(Cl)c1OC	none (no result: YopH PTP inh)
COc1ccc(Cn2c(O)c(C=Nc3ccccc3)c3ccccc3c2=O)cc1	none (no result: Mtb RmlCD inh)
CN(C)S(=O)(=O)c1ccc(S(=O)(=O)Nc2ccc3c(c2)oc2ccccc23)cc1	none
[O-]/[N+](=C\c1cccc(Br)c1)c1ccccc1	none (no result: YopH PTP inh)
CCCCn1c(N)c(Sc2ccccc2)c(=O)[nH]c1=O	none
O=C(c1ccc(F)cc1)[C@@H]1[C@@H](C(=O)c2ccccc2)[C@@]2(C(=O)Nc3ccccc32)[C@H]2c3ccccc3C=CN12	YopH PTP inh 83.3
O=C(CSc1ncn[nH]1)c1ccc2c(c1)OCCO2	none
COc1ccc(CCn2c(O)c(/C=N/N3CCCCC3)c(=O)[nH]c2=O)cc1OC	none
Cc1ccc(C(=O)O)cc1N=Cc1cc(Br)cc(Br)c1O	Mtb RmlCD inh 45
CCOC(=O)/C(N=Nc1ccc(F)cc1)=C(/O)c1ccc([N+](=O)[O-])cc1	YopH PTP inh 61.5
O=C(O)CCCNc1cc(N2CCC3(CC2)OCCO3)c2noc3c2c1C(=O)c1ccccc1-3	none
O=C(NCCN1CCOCC1)c1ccncc1	none
CCOC(=O)/C(=C\c1cn(C)c2ccccc12)[N+](=O)[O-]	none (no result: Mtb RmlCD inh)
[O-]/[N+](=C\c1ccc(F)cc1)c1ccccc1	YopH PTP inh 59.1 (no result: Mtb RmlCD inh)
O=[N+]([O-])c1ccc(OCC(O)CN(CCO)CCO)cc1 (stereo unspecified)	none
COC1=C(c2ccccc2)C(=O)c2ccccc2C1=O	none (no result: Mtb RmlCD inh)
N#Cc1c(N)n(CCNC(=O)c2ccccc2)c2nc3ccccc3nc12	none (no result: Mtb RmlCD inh)
O=C(NC1(O)C(=O)c2ccccc2C1=O)c1c(Cl)cccc1Cl	none (no result: YopH PTP inh)
Cc1ccc(NC(=O)Cc2c[nH]c3ccccc23)cc1S(=O)(=O)N1CCCCCC1	none
CS(=O)(=O)n1nc(-c2ccc(Cl)cc2)nc1N	none (no result: YopH PTP inh)
C1CCc2nc3c(nc2C1)CCCC3	none (no result: YopH PTP inh)
COc1ccccc1Cn1c(=O)c2ccccc2n2c(Sc3ncnc4sccc34)nnc12	none
Nc1ccc2c(c1)C(=O)C(=O)c1ccccc1-2	YopH PTP inh 101
CCc1ccc(S(=O)(=O)/N=C2/C=C(Sc3ncn[nH]3)C(=O)c3ccccc32)cc1	YopH PTP inh 93
CCOc1ccc(NC(=O)Nc2ccc3nsnc3c2)cc1	none (no result: YopH PTP inh)
Cc1nc2sc(C(c3ccc(F)cc3)N3CCOCC3)c(O)n2n1 (stereo unspecified)	none (no result: Mtb RmlCD inh)
CN(Cc1ccccc1)C(=O)Cn1c(=O)oc2cc(S(=O)(=O)N3CCCC3)ccc21	none
Nc1cccc(C2=Nc3cccc4cccc(c34)N2)c1	YopH PTP inh 62.1
CCc1ccc(S(=O)(=O)/N=C2\C=CC(=O)c3ccccc32)cc1	none (no result: YopH PTP inh)
Cc1cc(OCC(=O)N(Cc2ccco2)C2CCS(=O)(=O)C2)ccc1Cl (stereo unspecified)	none (no result: YopH PTP inh)
CCOc1ccc(NC(=S)Nc2ccc3nsnc3c2)cc1	YopH PTP inh 84.2
CC1CN(S(=O)(=O)c2cccc(C(=O)OCc3cc(=O)oc4cc(O)ccc34)c2)CC(C)O1 (stereo unspecified)	Mtb RmlCD inh 64
CN(C(=O)COc1ccc(C(C)(C)C)cc1)C1CCS(=O)(=O)C1 (stereo unspecified)	YopH PTP inh 53.6
COc1cc(/C=N/NC(=O)c2cc(-c3ccco3)nc3ccccc23)cc(OC)c1O	none (no result: YopH PTP inh)
Cn1c2ccccc2c(=O)n2c(=O)c3ccccc3cc12	YopH PTP inh 101 (no result: Mtb RmlCD inh)
COc1ccc(NC(=O)NCc2ccncc2)c(OC)c1	none
CCn1c(C)nc2cc(C(=O)N/N=C(\C)c3ccc(OC)cc3O)ccc21	Mtb RmlCD inh 37 (no result: YopH PTP inh)
CSc1ccccc1NC(=O)CN(C)Cc1cc(=O)n2ccsc2n1	none (no result: YopH PTP inh)
COc1ccc(CCNC(=O)CN2C(=O)c3ccccc3S2(=O)=O)cc1OC	none
COC1=C(N)C(=O)c2nc(-c3nc(C(=O)O)c(C)c(-c4ccc(OC)c(OC)c4O)c3N)ccc2C1=O	YopH PTP inh 101 (no result: Mtb RmlCD inh)
O=c1cc(CN2CCN(c3ccccc3F)CC2)c2cc(O)c(-c3ccccc3)cc2o1	YopH PTP inh 61.2 (no result: Mtb RmlCD inh)
CCOC(=O)c1ccc(NS(=O)(=O)c2cc(-c3nnnn3C(C)C)ccc2OC)cc1	YopH PTP inh 61.6 (no result: Mtb RmlCD inh)
c1ccc2c(-c3nn[nH]n3)cccc2c1	none
Cc1ccc(-n2c([S-])c(C(=O)NC(C)c3ccccc3)[n+]3ccccc23)cc1 (stereo unspecified)	none (no result: YopH PTP inh)
COc1cccc(OCCn2cccc2/C=C2/C(=N)N3OC(C)=CC3=NC2=O)c1	none (no result: YopH PTP inh)
CCn1cc(CNC(=O)NC2CCCCC2)c(C)n1	none
CCCCn1c(N)c(NCCC(C)C)c(=O)[nH]c1=O	YopH PTP inh 52.3
CNC(=O)COC(=O)c1cccnc1SC	none
N/C(=N\O)c1cccc(CS(=O)(=O)c2ccccn2)c1	none (no result: YopH PTP inh)
